Measurements reported in PubChem BioAssay.
Active and inactive are the calls of the source. Unless noted, no rule for the calls is given here.

Legend:
[1] = system: XIP peptide (Xip251-270) binding; assay: XIP fragment 251-270 binding compounds – biochemical, small-molecule microarray, fluorescence 635/667 nm, 0.1 µg/mL protein, primary screen (AID 1182); conditions: fluorescent protein binding, 635 nm, higher = more signal, called active from +8 up or from −8 down
XIP peptide (Xip251-270) = assay: compounds binding XIP fragment 251-270 – biochemical, small-molecule microarray, fluorescence 635/667 nm, 0.5 µg/mL protein, primary screen (AID 1183); conditions: fluorescence 635 nm, higher = more signal
[2] = blood-stage malaria parasite viability loss – strain 3D7, DAPI fluorescence, 100 nL, primary screen (AID 1184);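 also: parasites grown inside human red blood cells in medium with human serum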; conditions: P. falciparum 3D7 growth, 3 d, higher = more signal
[3] = molecular target: Homeobox protein Hox-A13 (Mus musculus) (UniProt Q62424); assay: disruptors of Hoxa13 oligonucleotide interaction – biochemical, fluorescence polarization, labeled oligonucleotide, primary screen (AID 1185); conditions: Hoxa13:DNA binding, 15 min, higher = more signal, called active from +8 up or from −8 down
[4] = blockers of DNA damage checkpoint Chk1 activation – imaging, HeLa, hydroxyurea, phospho-Chk1 antibody, percent positive cells, primary screen (AID 1186); conditions: hydroxyurea-induced phospho-Chk1 immunofluorescence imaging, higher = more signal
[5] = blockers of DNA damage checkpoint Chk1 activation – imaging, HeLa, hydroxyurea, phospho-Chk1 nuclear intensity, primary screen (AID 1187); conditions: hydroxyurea-induced phospho-Chk1 immunofluorescence imaging, higher = more signal

Homeobox protein Hox-A13 (Mus musculus), sequence (Q62424 whole entry, looked up): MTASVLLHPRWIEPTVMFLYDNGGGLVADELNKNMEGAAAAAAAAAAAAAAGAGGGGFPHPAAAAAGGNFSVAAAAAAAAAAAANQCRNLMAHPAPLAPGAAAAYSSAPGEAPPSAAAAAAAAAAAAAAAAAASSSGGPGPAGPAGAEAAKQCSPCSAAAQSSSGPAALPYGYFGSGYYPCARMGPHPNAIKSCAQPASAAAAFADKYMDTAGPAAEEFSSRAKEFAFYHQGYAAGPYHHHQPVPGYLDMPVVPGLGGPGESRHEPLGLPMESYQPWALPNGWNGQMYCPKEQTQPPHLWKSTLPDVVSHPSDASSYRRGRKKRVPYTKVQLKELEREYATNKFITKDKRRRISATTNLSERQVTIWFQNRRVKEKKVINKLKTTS

Row | Compound | composite z-score [1] | composite z-score (XIP peptide (Xip251-270)) | z-score [2] | z-score [3] | z-score [4] | z-score [5]
1 | C=CCNC(=O)[C@H]1[C@@H]2C(=O)O[C@@H](c3ccccc3)[C@@H](c3ccccc3)N2[C@@H](c2ccccc2OCCO)[C@]12C(=O)N(C(=O)OCCOC)c1ccc(C#CC3(O)CCCCCC3)cc12 | 0.892 (inactive) | 0.712 | -2.15 | -0.807 (inactive) | -0.485 (inactive) | -0.428 (inactive)
2 | C=C[C@H]1C(C(=O)OCC)=CC[C@@H](c2ccccc2)N1S(=O)(=O)c1ccc(C)cc1 | 0.413 (inactive) | 0.635 | -1.89 | -2.34 (inactive) | -0.229 (inactive) | -0.732 (inactive)
3 | CCOC(=O)C[C@H]1[C@H](OC(=O)c2ccc(-c3ccccc3)cc2)[C@@H](NC(=O)CC(C)C)c2cc(OCCCO)ccc2N1C(=O)c1ccc2ccccc2n1 | -0.349 (inactive) | 0.381 | -0.459 | -2.19 (inactive) | 0.319 (inactive) | 0.571 (inactive)
4 | O=C1O[C@@H](c2ccccc2)[C@@H](c2ccccc2)N2[C@@H](c3ccc(OCCO)cc3)[C@]3(C(=O)Nc4ccc(C#CC5=CCCCC5)cc43)[C@@H](C(=O)NC[C@H](O)c3ccccc3)[C@H]12 | 0.127 (inactive) | 0.693 | -1.35 | 3.28 (inactive) | 0.27 (inactive) | 0.433 (inactive)
5 | Cc1ccc(S[C@]2(C(=O)O)CC(=O)N(C3CCCCC3)[C@@H]2c2ccc(CO)cc2I)cc1 | 2.84 (inactive) | 0.526 | -0.348 | -5.25 (inactive) | 0.542 (inactive) | 0.675 (inactive)
6 | C=CC[C@@H](OC(=O)Nc1ccc(SC)cc1)c1ccc(O)c(F)c1 | 0.452 (inactive) | 0.257 | -0.671 | -1.19 (inactive) | -0.12 (inactive) | 0.539 (inactive)
7 | COC(=O)[C@@]1(Cc2ccc(OC)cc2)[C@H]2c3cc(C(=O)N(C)C)n(Cc4ccc(OC(F)(F)F)cc4)c3C[C@H]2CN1C(=O)c1ccccc1 | -0.202 (inactive) | 0.112 | -1.42 | -5.65 (inactive) | 0.154 (inactive) | -0.666 (inactive)
8 | C=CCNC(=O)[C@@H]1[C@H]2C(=O)O[C@H](c3ccccc3)[C@H](c3ccccc3)N2[C@H](c2ccccc2OCCO)[C@@]12C(=O)N(C(=O)OCCOC)c1ccc(C#CC3(O)CCCCCC3)cc12 | 0.99 (inactive) | 0.674 | -2.21 | -2.56 (inactive) | -0.0659 (inactive) | 0.294 (inactive)
9 | COC(=O)[C@@]1(Cc2ccc(F)cc2)[C@H]2c3cc(C(=O)N(C)C)n(Cc4ccc(OC(F)(F)F)cc4)c3C[C@H]2CN1C(=O)c1ccccc1 | 0.342 (inactive) | -0.133 | 0.595 | -0.102 (inactive) | 0.233 (inactive) | 0.579 (inactive)
10 | [N-]=[N+]=Nc1ccccc1[C@@H]1OC(c2ccc(OCCCO)cc2)=N[C@]1(Cc1ccccc1)C(=O)N1CCCCC1 | 3.82 (inactive) | 0.806 | -2.38 | -4.3 (inactive) | -0.23 (inactive) | -0.606 (inactive)
11 | COCCOC(=O)N1C(=O)[C@@]2(c3cc(C#CC4=CCCCC4)ccc31)[C@H](c1ccccc1OCCO)N1[C@H](c3ccccc3)[C@H](c3ccccc3)OC(=O)[C@H]1[C@@H]2C(=O)N1CCN(c2ncccn2)CC1 | 0.735 (inactive) | 0.55 | -1.86 | 1.02 (inactive) | -0.333 (inactive) | -0.385 (inactive)
12 | CCC1=C2CN(Cc3ccccc3)[C@@H](C(=O)Cc3ccccc3)C2C=CCC1 (stereo not given in full) | 0.932 (inactive) | 0.758 | -1.75 | -4.07 (inactive) | 0.313 (inactive) | -0.119 (inactive)
13 | C=CCC(OC(C)=O)[C@@H]1[C@@H](N(Cc2ccc(-c3cccc(C(F)(F)F)c3)o2)C(=O)Cc2ccc(OC)cc2)c2cc(OCCCO)ccc2N1C(=O)c1ccc(-c2ccccc2)cc1 (stereo not given in full) | 0.169 (inactive) | -0.0425 | -2.78 | -1.67 (inactive) | 0.152 (inactive) | 0.463 (inactive)
14 | CO[C@H]1O[C@H](CO)[C@@H](OC(=O)Nc2ccccc2)[C@H](OC(=O)c2cc3ccccc3[nH]2)[C@H]1OC(=O)c1cc2ccccc2[nH]1 | 2.41 (inactive) | 0.783 | -1.83 | -4.4 (inactive) | -0.389 (inactive) | -0.562 (inactive)
15 | CO[C@H]1O[C@H](CO)[C@@H](OC(=O)Nc2ccc(Br)cc2)[C@@H]2OC(=O)[C@@H](Cc3ccccc3)C/C=C/C[C@H](Cc3ccccc3)C(=O)O[C@@H]12 | 0.491 (inactive) | 0.693 | -0.683 | -1.27 (inactive) | -0.324 (inactive) | 0.406 (inactive)
16 | CS(=O)(=O)CCOC(=O)C1=CC(CCCO)=CC(c2ccc(CN3CCCC3)cc2)N(Cc2sc3ccccc3c2Cl)C=C1C(=O)OCCS(C)(=O)=O (stereo not given) | 0.814 (inactive) | 0.746 | -3.03 | 1.07 (inactive) | 0.316 (inactive) | 0.969 (inactive)
17 | NC(=O)NCC#Cc1ccc2c(c1)[C@]1(C(=O)N2)[C@H](C(=O)N2CCN(c3ncccn3)CC2)[C@H]2C(=O)O[C@H](c3ccccc3)[C@H](c3ccccc3)N2[C@@H]1c1ccc(O)cc1 | -0.0728 (inactive) | 0.58 | 1.79 | -1.83 (inactive) | 0.161 (inactive) | 0.359 (inactive)
18 | COC(=O)C1=CC(CCCO)=CC(c2ccc(CN3CCCC3)cc2)N(Cc2cccc(OC(F)(F)F)c2)C=C1C(=O)OC (stereo not given) | 1.68 (inactive) | 0.677 | -2.09 | -5.07 (inactive) | -0.268 (inactive) | -0.184 (inactive)
19 | CC(C)N1C(=O)c2ccccc2[C@@H](C(=O)NCCN2CCOCC2)[C@@H]1c1ccc(CO)cc1 | 0.122 (inactive) | 0.0961 | -0.22 | -4.17 (inactive) | -0.0809 (inactive) | -0.264 (inactive)
20 | CC(C)c1ccc(NN2C(C(O)c3ccc(F)cc3)C=CC3C(=O)N(c4ccccc4)C(=O)C32)cc1 (stereo not given) | 0.344 (inactive) | 0.774 | -0.344 | -1.93 (inactive) | 0.51 (inactive) | 0.374 (inactive)
